# PubChem BioAssay AID588405 (Sanford-Burnham Center for Chemical Genomics, 2011)
# In all, about 360,000 compounds went through this assay and about 6,200 (1.7%) were called active. For the sample, actives were picked, then their nearest neighbours and some compounds at random. A number with no mark means an inactive call.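 Rule for the calls: active = inhibition of at least 50% at 20 µM; inactive = the rest.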
# Experiment: Peg3 promoter-driven luciferase inhibitors, primary screen, cell-based, HeLa, luciferase luminescence (AID 588405)
# Settings: HeLa PEG-Prom luciferase reporter, overnight, at 20 µM, active compounds read high
row,Compound,inhibition
1,CC(C)C[C@H](CO)Nc1nc(N(C)c2cccc(Cl)c2)c2ncn(C(C)C)c2n1,12.4%
2,CCOC(=O)N1CCN(C(=O)c2nn(-c3ccc(C)cc3)c(=O)c3c2c2ccccc2n3C)CC1,58.2% (active)
3,CCOC(=O)C1=C(CN2CCc3ccccc32)NC(=O)NC1c1cc(C)ccc1C (centres undefined),34.6%
4,CC(=O)Nc1cc(-c2ccc(N3CCN(C)CC3)cc2)cn2c(-c3ccc(F)cc3)cnc12,-24.9%
5,CCOc1cc2[nH]c(=S)n(Cc3ccc(C(=O)N4CCN(C)CC4)cc3)c(=O)c2cc1OCC,105% (active)
6,O=C1NC(O)CCN1C1CC(O)C(CO)O1 (centres undefined),15.2%
7,O=C(CC1Oc2ccccc2NC1=O)NCCCN1CCN(Cc2ccccc2)CC1 (centres undefined),1.93%
8,Cc1cc(C)nc(SC(C)C(=O)N/N=C/c2cccs2)n1 (centres undefined),2.36%
9,COC(=O)c1ccc2nc(-c3cccc(Br)c3)c(Cc3ccc(OC)cc3C)n2c1,-33%
10,COc1cccc(NC(=O)C2(C)CCN2Cc2ccccc2Cl)c1 (centres undefined),12.9%
11,CC(C)(C)S(=O)N1Cc2cc(C(=O)NCCCN3CCOCC3)nc(-c3cccc(-c4cc5ccccc5o4)c3)c2[C@H]1CCO (some centres undefined),-6.92%
12,Cc1ccc(Cn2c(C)c(C(=O)NCc3ccccc3C(F)(F)F)sc2=O)cc1,18.5%
13,COc1ccc(-c2cc(NC=O)c3ncc(-c4ccccc4)n3c2)cc1OC,49.4%
14,CCCS(=O)(=O)NC(=O)C1(C)CCCN(C(=O)c2cccs2)C1 (centres undefined),12.1%
15,Cc1ccc(-c2ccc(/C=C(\C#N)C(N)=S)o2)c([N+](=O)[O-])c1,-30.5%
16,CC(C)(O)C#Cc1ccc(CNC[C@H]2O[C@@H](n3cnc4c(=O)[nH]c(N)nc43)[C@H](O)[C@@H]2O)s1,14.8%
17,CC(=O)Nc1ccc(S(=O)(=O)N(C)c2nc3ccccc3nc2Cl)cc1,2.27%
18,Nc1nc(NC(=O)/C=C/c2ccccc2)nn1-c1ccccc1,-6.78%
19,COc1ccc(-c2cc3nc(NCCOc4ccccc4)ccn3n2)cc1,-70.4%
20,COc1ccc(C(CCN(Cc2ccc(OC)c(OC)c2)C(=O)CCl)c2ccccc2)cc1 (centres undefined),105% (active)
21,COc1ccc(-c2cc(-c3ccc(N)cc3)nc(N)c2C#N)cc1OC,28.4%
22,Cc1cccc(NC(=O)c2ccc([N+](=O)[O-])o2)c1,65.2% (active)
23,Cc1cc(C)n(CC(O)COc2ccc(C(C)(C)C)cc2)n1 (centres undefined),-28.6%
24,OCCN1CCN(c2ncnc3c2ncn3[C@H]2CN(Cc3ccco3)C[C@@H](CO)O2)CC1,-0.36%
25,Cc1occc1C(=O)N/N=C/c1ccc(-c2cccc([N+](=O)[O-])c2)o1,-11.9%
26,O=C(NC1CCCC1)C1CCN(C(=O)Nc2cccc(Cl)c2)CC1,17%
27,Cn1c(NCc2cccnc2)nc2cc(-c3ccc(F)cc3)sc2c1=O,-200%

row,Compound,inhibition
1,CC(=O)Nc1ccc(C=Cc2ccc([N+](=O)[O-])cc2)cc1,-310%
2,CS/C(=C\C(=O)c1ccco1)Nc1ccccc1Cl,-49.5%
3,CCOc1ccc2nc(/N=C/c3nc(-c4ccccc4)oc3O)sc2c1,-127%
4,CCn1cc(C(=O)NCC2COc3ccccc3O2)c2cc(OC)c(OC)cc2c1=O (centres undefined),8.43%
5,Cc1cn([C@H]2C[C@H](O)[C@@H](/C=C/C(=O)NCCCc3ccccc3)O2)c(=O)[nH]c1=O,9.64%
6,CS(=O)(=O)c1cccc(-c2ccc3nncn3c2)c1,-2.9%
7,Cc1c(-c2ccccc2)n[nH]c1C(=O)N=Nc1c(O)[nH]c2ccccc12,-126%
8,CCc1nc2c(OCc3cccc(OC)c3)cccn2c1N(C)C(=O)C(C)C,17.8%
9,O=S(=O)(c1ccc2c(c1)OCCO2)N1CCc2ccccc21,25.9%
10,CCOC(=O)c1c(NC(=O)c2ccc(S(=O)(=O)N(C)CC3CCCO3)cc2)sc2c1CC(C)(C)NC2(C)C (centres undefined),85.8% (active)
11,Cc1nc2c(OCC(=O)C(C)(C)C)cccn2c1N(C)Cc1cccs1,-4.66%
12,CCOC(=O)c1cn(CC)c2cc(F)c(F)cc2c1=O,-7.48%
13,CCOC(=O)C1=C(CC)OC(N)=C(C#N)C1c1ccc(F)cc1F (centres undefined),8.52%
14,OC(c1ccccc1)c1nc(/C=C/c2ccc(C(F)(F)F)cc2)cs1 (centres undefined),3.42%
15,Cc1noc(C)c1COC(=O)Cn1c(C)nc2ccccc21,8.44%
16,CCN1CCN(CCNC(=O)c2ccc3c(c2)NC(=O)/C(=C\c2cccc(Cl)c2)S3)CC1,99.5% (active)
17,N/C(=N\OC(=O)c1ccc([N+](=O)[O-])cc1)c1ccccn1,5.67%
18,CCOC(=O)/C(=N\Nc1ccccc1[N+](=O)[O-])c1csc(Nc2ccccc2)n1,20.3%
19,c1ccc2c(CCN3CCNC[C@H]3Cc3cccc4ccccc34)cccc2c1,-8.29%
20,COc1ccc(/C=C2\SC(=S)N(CCC(=O)N3CCOCC3)C2=O)cc1OC,-27.5%
21,CCOc1c(Nc2cccc(Cl)c2)c(=O)c1=O,19%
22,Cc1cc(C)c2nc3nc(C)cc(C)c3c(N)c2c1,59.9% (active)
23,COC(=O)c1cc(NC2c3ccccc3C(=O)N2c2ccc(Cl)cn2)cc(C(=O)OC)c1 (centres undefined),-65.5%
24,COc1cc([N+](=O)[O-])ccc1NC(=O)COC(=O)CCOc1ccc(C)cc1,51.2% (active)
25,CC(C)(C)OC(=O)C[C@H]1C/C=C\C[C@@H](CC(=O)N[C@H](CO)Cc2ccccc2)C(=O)NC[C@@H](c2ccccc2)OC1=O,-1.52%
26,O=C(c1cc(C2CCCCN2S(=O)(=O)c2ccccc2)on1)N1CCOCC1 (centres undefined),1.6%
27,CCCOc1ccc(C(=O)C(CCC(CNCC)C(=O)c2ccc(OCCC)cc2)CNCC)cc1 (centres undefined),116% (active)
